Data published in ChEMBL document CHEMBL1157539, “Thousands of chemical starting points for antimalarial lead identification” (Nature, 2010).

tested on: Plasmodium falciparum; assay: GSK_TCMDC: Inhibition of Plasmodium falciparum Dd2 in whole red blood cells, using parasite LDH activity as an index of growth. Test compounds present at 2uM; assay type: functional

SMILES	Inhibition [%]
O=C(NCCCCN1CCC(c2ccc3c(c2OCCCO)CCCC3)CC1)c1ccc(-c2ccc(C(F)(F)F)cc2)cc1	53
COc1ccc(-c2cnn3ccc(Nc4cc(OC)c(OC)c(OC)c4)nc23)cc1OC	100
CCN(CC)CCN(Cc1ccc(-c2ccc(C(F)(F)F)cc2)cc1)C(=O)Cn1c(CCc2cccc(F)c2F)nc(=O)c2sccc21.O=C(O)C(O)C(O)C(=O)O	70
NC1CCN(Cc2ccc(-c3cccc(-c4nc5ccccc5[nH]4)c3)cc2)C1.O=C(O)C(F)(F)F (centres undefined)	0
Cc1ccc(C2CCN(CCCCNC(=O)c3ccc(NC(=O)c4ccc(Cl)cc4)cc3)CC2)c(OCC2CC2)c1.Cl	95
COc1ccc(Cn2c(Nc3cccc(C(F)(F)F)c3)nc3cc(C(=O)NCCN4CCCC4)cnc32)cc1Cl	31
CC(C)CCNC(=O)C1Cc2c([nH]c3ccc(Br)cc23)C2(CCN(Cc3ccccc3)CC2)N1 (centres undefined)	68
COc1ccc(OC)c(NC(=O)C2c3ccccc3C(=O)N(CC(C)C)C2c2cccs2)c1 (centres undefined)	66
FC(F)(F)c1cccc(CNCC2CCN(CC3CCCCC3)CC2)c1.O=C(O)C(F)(F)F	24

tested on: HepG2; assay: GSK_TCMDC: Percent inhibition of human HepG2 cell line. Test compounds present at 10uM.; assay type: functional

SMILES	Inhibition [%]
COc1cc(CCN(C)Cc2ccc(OC)c(OC)c2)ccc1NC(=O)c1cccc2c(O)c3cccc(F)c3nc12	14
Clc1ncnc2ncn(Cc3cccc(Br)c3)c12	0
CCCN1CCN(c2ccccc2NS(=O)(=O)c2ccc(C(=O)Nc3ccc(Cl)cc3)cc2)CC1.O=C(O)C(F)(F)F	17
Cc1ccc2c(N/N=C/c3ccccc3[N+](=O)[O-])cc(C)nc2c1	13
O=C(C=Cc1ccc(Cl)c(Cl)c1)NCCCCCN1CCC(CCCNC(=O)/C=C/c2ccccc2)CC1	50
CN(C)CCNCc1ccc(-c2ccc3c(Nc4ccc(Cl)cc4F)ccnc3c2)o1	14
CC(C)Oc1cc2c(cc1NS(=O)(=O)c1ccc(-c3ccc(Cl)cc3)cc1)CCN(C)CC2.Cl	100
Cc1cc(Nc2ccc(C)c(C)c2)n2nc(C)nc2n1	10
CCN(c1cc(C)nc(Nc2ccc(Cl)cc2)n1)[C@H]1CCN(Cc2ccccc2)C1	46
Cl.Clc1ccc(OCCC2CCN(CCCCCCCN3CCC(CCOc4ccc(Cl)c(Cl)c4)CC3)CC2)cc1Cl	100
COc1ccccc1N1CCN(C(C(=O)NCc2ccc3c(c2)OCO3)c2ccc(C)cc2)CC1 (centres undefined)	1
Cn1nc(-c2ccc(NC(=O)Nc3cc(C(F)(F)F)ccc3F)c(F)c2)c2cnc(NCCCn3ccnc3)nc21.O=C(O)C(F)(F)F	45
COc1cccc2c(N/N=C/c3cccc([N+](=O)[O-])c3)ccnc12	12
CCc1sc(-c2cc(Cl)ccc2OC)nc1C(=O)NCCN1CCCCC1.O=C(O)C(F)(F)F	3
COc1cc(NC(=O)N2CCOC(CCN3CCC(c4ccccc4)CC3)(c3ccc(Cl)c(Cl)c3)C2)cc(OC)c1OC (centres undefined)	15
COCCNC(=O)C(CNC(=O)c1ccc2c(c1)OCO2)NC(=O)c1ccc(-c2ccccc2)cc1 (centres undefined)	14
COc1cc2ccccc2c(OC)c1CNCCCCCCNCc1c(OC)cc2ccccc2c1OC.CS(=O)(=O)O	100
COc1ccc2nccc([C@@H](O)CN3CCC(NC(=O)/C=C/c4cc([N+](=O)[O-])ccc4OC)CC3)c2c1	12
Nc1nccc2ccc(OC3CCCCC3)cc12.O=CO	24
O=C(Nc1cccc(-c2cccc(-c3nc4cc(C(F)(F)F)ccc4[nH]3)c2)c1)c1c[nH]cn1	14

SMILES	Inhibition [%]
COc1cc2nc(N[C@@H](CO)c3ccccc3)nc(NCc3ccccc3)c2cc1OC	6
CS(=O)(=O)N(c1ccccc1)c1cc(C(=O)N[C@@H](Cc2ccccc2)[C@H](O)CNC2CC2)cc(N2CCCC2=O)c1	1
CCN(CC)CCN(CCN(CC)CC)c1ccc(-c2nc3cc(Cl)c(Cl)cc3[nH]2)cc1	9
COc1ccc(NC(=O)/C=C/c2ccc(Oc3ccccc3Cl)c([N+](=O)[O-])c2)cc1OCCN(C(C)C)C(C)C	31
Cc1ccc(NC(=O)c2cccc(CN3CCCN(Cc4cccc(O)c4)CC3)c2)cc1.O=C(O)C(F)(F)F	22
N#Cc1ccc(-c2nc3c(N4CCCC4)cccc3n2CCNCc2ccccc2)cc1.O=C(O)C(F)(F)F	2
N#CC(c1ccc(Cl)cc1)c1ccc2c(C(F)(F)F)cc(C(F)(F)F)nc2n1 (centres undefined)	68
COc1ccc2nccc(N3CCCN(CCNCc4ccc5c(n4)NC(=O)CS5)CC3)c2n1.Cl	8
O=C(/C=C/c1ccc(Cl)c(Cl)c1)NCCCCCN1CCCC(C(=O)Nc2ccc(Cl)cc2)C1 (centres undefined)	35
COc1ccc(CNCCCCCCNCCc2ccc(Cl)cc2)cc1OC.Cl	21
CS(=O)(=O)c1ccc(CNCc2ccc(-c3ccc(-c4nc5cc(C(F)(F)F)ccc5[nH]4)cc3)cc2)cc1.O=C(O)C(F)(F)F	26
O=C(NCCCCN1CCC(c2ccc3c(c2OCCCO)CCCC3)CC1)c1ccc(-c2ccc(C(F)(F)F)cc2)cc1	98
COc1ccc(-c2cnn3ccc(Nc4cc(OC)c(OC)c(OC)c4)nc23)cc1OC	57
CCN(CC)CCN(Cc1ccc(-c2ccc(C(F)(F)F)cc2)cc1)C(=O)Cn1c(CCc2cccc(F)c2F)nc(=O)c2sccc21.O=C(O)C(O)C(O)C(=O)O	70
NC1CCN(Cc2ccc(-c3cccc(-c4nc5ccccc5[nH]4)c3)cc2)C1.O=C(O)C(F)(F)F (centres undefined)	19
Cc1ccc(C2CCN(CCCCNC(=O)c3ccc(NC(=O)c4ccc(Cl)cc4)cc3)CC2)c(OCC2CC2)c1.Cl	63
COc1ccc(Cn2c(Nc3cccc(C(F)(F)F)c3)nc3cc(C(=O)NCCN4CCCC4)cnc32)cc1Cl	10
CC(C)CCNC(=O)C1Cc2c([nH]c3ccc(Br)cc23)C2(CCN(Cc3ccccc3)CC2)N1 (centres undefined)	100
COc1ccc(OC)c(NC(=O)C2c3ccccc3C(=O)N(CC(C)C)C2c2cccs2)c1 (centres undefined)	9
FC(F)(F)c1cccc(CNCC2CCN(CC3CCCCC3)CC2)c1.O=C(O)C(F)(F)F	21
